# About 83,000 compounds went through this panel and 20% of them were active in at least one assay; those are over-represented in the sample as a whole.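 Percent growth is the endpoint: 0 to 100 indicates growth inhibition (40 means 60% inhibition), 0 means no net growth, and negative values indicate cell death.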 The source made the active and inactive calls. Rule for the calls: active = growth percent below 10; inactive = the rest.
# Test system: HL-60(TB) leukemia
# Assay: NCI-60 one-dose screen, 48 h (100 = growth as untreated, 0 = no growth, -100 = all killed)
# Details: 10 µM unless noted
row,Compound,growth
1,CCOC(=O)C1(C)CCCC1N (stereo not given),98.5% (inactive)
2,CN(C)c1ccc(NC(=O)c2ccc(/C=C/C(=O)c3ncc[nH]3)cc2)cc1,17.5% (inactive)
3,O=C(O)c1cc([N+](=O)[O-])ccc1Cl,104% (inactive)
4,C[C@H](CCC[C@H](C)OS(=O)(=O)c1ccccc1)OS(=O)(=O)c1ccccc1,119% (inactive)
5,COc1ncnc2c1ncn2C/C(Br)=C(\Br)CCl,47.1% (inactive)
6,CCOC(=O)c1c(C)[nH]c(C(=O)CCC(=O)OC)c1C,94.9% (inactive)
7,O=C(/C=C/C12c3ccccc3C(c3ccccc31)C1C(=O)NC(=O)C12)c1cccs1 (stereo not given),6.95% (active)
8,CCn1cc(-c2ccnc(NCCNS(=O)(=O)c3ccc(Br)cc3)c2)c(-c2cccc(OC)c2)n1,81.4% (inactive)
9,Cc1ccc(Cc2ccc(C)cc2)cc1,95.9% (inactive)
10,CCOC(=O)c1c(C)nc2c(c1N)C(=O)C(=O)N2Cc1ccc(C(F)(F)F)cc1,43.5% (inactive)
11,O=c1cc(CSc2nnc(-c3ccccc3)n2-c2ccc(F)cc2)c2ccc3ccccc3c2o1,99.5% (inactive)
12,Clc1ccc(C(/C=C/c2sc(Cl)nc2Cl)=N/Nc2cc(Cl)cc(Cl)c2)cc1,99.4% (inactive)
13,CCOC(=O)c1cn2ncnc(Oc3ccc(NC(=O)NCCN4CCN(C)CC4)c(Cl)c3)c2c1C,96.9% (inactive)
14,CCc1ccc(C2=C(O)C(=O)C(c3ccc(CC)cc3)=C(O)C2=O)cc1,-57.6% (active)
15,Cc1c(Cl)cccc1NC(=O)c1sc2nc3c(cc2c1N)CCCC3,5.57% (active)
16,COc1ccc(-c2nc(Nc3nc4ccccc4[nH]3)nc(N)c2C#N)cc1,97.8% (inactive)
17,COc1ccc(/C=C/C(=O)/C=C/c2cc3ccccc3[nH]c2=O)cc1,62.9% (inactive)
18,COc1ccc(C2c3ccc4ccccc4c3Oc3ncnc(N)c32)cc1 (stereo not given),89% (inactive)

row,Compound,growth
1,COc1cc2nc3cc([N+](=O)[O-])ccc3c(NCCNCC(C)(C)O)c2cc1OC,-12.8% (active)
2,CCCCCCCCCCCCCC(=S)NCCCC[C@H](NC(=O)OCc1ccccc1)C(=O)Nc1ccccc1,8.79% (active)
3,CCNS(=O)(=O)c1ccc(C)cc1,72% (inactive)
4,Nc1nc(N)c2c(n1)NC(c1ccc3c(c1)OCO3)CC(c1cccc(Nc3ccncc3)c1)=N2 (stereo not given),57% (inactive)
5,COc1ccc(-c2cc3cnc4ccccc4c3oc2=O)cc1,94.2% (inactive)
6,Nc1nc(N)c2nc(CNc3ccc(C(=O)CC(CCC(=O)O)C(=O)O)cc3)cnc2n1 (stereo not given),49% (inactive)
7,CCCOc1nc(SCCC)nc2c1cnn2-c1ccccc1,136% (inactive)
8,Oc1ccccc1-c1nc2ccccn2c1NCCN1CCOCC1,102% (inactive)
9,CN=C(N)N/N=C(\C)c1ccc2c(c1)Cc1ccccc1-2,-50.3% (active)
10,CC1(C)[C@@H](NOCCCN)CC[C@]2(C)[C@H]3C(=O)C=C4[C@@H]5C[C@](C)(C(=O)O)CC[C@]5(C)CC[C@@]4(C)[C@]3(C)CC[C@@H]12,-31.3% [100 µM] (active)
11,CN1CCN(CC(O)COc2c(Br)c(Br)c(Br)c3c2OC(C)(C)C3)CC1 (stereo not given),35.5% (inactive)
12,Cc1nn(-c2ccc([N+](=O)[O-])cc2)c2ncnc(N/N=C/c3ccccc3O)c12,-0.479% (active)
13,COc1cc(C#N)cc(OC)c1OCCN(CCOc1c(OC)cc(C#N)cc1OC)S(=O)(=O)c1ccc(C)cc1,102% (inactive)
14,CNc1ccc(Nc2ccc(S(=O)(=O)O)cc2)c2c1C(=O)c1ccccc1C2=O,120% (inactive)
15,O=C(O)c1cc(C(F)(F)F)cc(C(F)(F)F)c1,88.2% (inactive)
16,COc1ccc(CNC(=O)C(O)C(Cc2ccccc2)NC(=O)c2[nH]c3ccccc3c(=O)c2C)cc1OC (stereo not given),97.3% (inactive)
17,CCOC(=O)NN1CC(O)=C(c2nc(-c3ccc(Br)cc3)cs2)C1=N,98.8% (inactive)
